Our source for the outcome values is PubChem BioAssay (EPA / NIEHS).

Results filed as inconclusive are left out. Activity calls are given as the source filed them. How the source made its calls: active means hit-call score of the fitted dose curve at least 0.9, where 1 is the maximum; inconclusive means response in the unintended direction; inactive means score below 0.9.

A short description of the test: CCTE_Mundy_HCI_iCellGluta_NOG_NeuriteCount: CCTE's Neurite Outgrowth Assay in iCellGluta cells for Neurite Count, Mundy Lab (AID 2284342).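 Further: chemical exposure about 48 hours starting 2 hours after plating.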 The method, then:
CCTE_Mundy_HCI_iCellGluta_NOG is a multiplexed, cell-based-readout assay that uses iCell GlutaNeurons from FUJIFILM Cellular Dynamics, Inc. (FCDI), human glutamatergic enriched neurons derived from induced pluripotent stem (iPS) cells, with measurements taken at 50.33 hours after chemical dosing in a microplate: 96-well plate.CCTE_Mundy_HCI_iCellGluta_NOG_NeuriteCount is one of four components of the CCTE_Mundy_HCI_iCellGluta_NOG assay. It measures neurite outgrowth related to number of neurites using High Content Imaging of fluorescently labelled markers.Data from the assay component CCTE_Mundy_HCI_iCellGluta_NOG_NeuriteCount was analyzed at the endpoint CCTE_Mundy_HCI_iCellGluta_NOG_NeuriteCount in the positive analysis fitting direction relative to DMSO as the negative control and baseline of activity. Using a type of morphology reporter, loss-of-signal activity can be used to understand developmental effects.
Exposure starts 2 hours post-plating by adding 10 ul of the working solution to 90 ul of media in the wells for a 1/10 dilution. Forty-eight hours after chemical treatment cells are fixed by direct addition of 100 ul of warm (37C) Dulbecco's phosphate buffered saline (DPBS) fixative solution containing 8% paraformaldehyde, 8% sucrose, and 0.1% of 3 mg/ml Hoechst 33342 into each well. Primary antibodies are prepared by dilution in Immunocytochemical Staining Buffer (ISB), 10X Dulbecco's PBS, 0.1% Saponin, 5% Bovine Serum Albumin, 0.5% NaN3 (Sodium Azide) and betaIII-tubulin (rabbit anti-betaIII-tubulin, 1:800) followed by Alexa Fluor-488 secondary (1:500) to label neuronal cell bodies and neurites. A Cellomics ArrayScan VTi HCS Reader is used for automated image acquisition and analysis of neurite outgrowth.
In the case of `OCCCC(F)(F)C(F)(F)C(F)(F)C(F)(F)C(F)(F)C(F)(F)C(F)(F)C(F)(F)F`, the outcome was inactive.
For `C=CC(=O)OCC(F)(F)C(F)(F)C(F)(F)COC(=O)C=C` the value was “inactive”; for `O=C(O)C(F)(F)C(F)(F)C(F)(F)OC(F)(C(F)(F)F)C(F)(F)F`, “inactive”.
Then `CCN(CCO)S(=O)(=O)C(F)(F)C(F)(F)C(F)(F)C(F)(F)C(F)(F)C(F)(F)C(F)(F)C(F)(F)F`, with “inactive”; and `O=S(=O)(O)CCC(F)(F)C(F)(F)C(F)(F)C(F)(F)C(F)(F)C(F)(F)C(F)(F)C(F)(F)F`, with “inactive”; and `O=C(O)C(F)(F)C(F)(F)C(F)(F)OC(F)(F)F`, with “inactive”.
Then `NC(=O)C(F)(F)C(F)(F)C(F)(F)C(F)(F)C(N)=O`, with “inactive”; and `NC(=O)C(F)(F)C(F)(F)C(F)(F)C(F)(F)C(F)(F)C(F)(F)C(F)(F)F`, with “inactive”.
Consider `OCCCCC(F)(F)C(F)(F)C(F)(F)C(F)(F)F`, for which the result was inactive.
Then `NC(O)(C(F)(F)F)C(F)(F)F`, with “inactive”; and `O=C(O)CCC(F)(F)C(F)(F)C(F)(F)C(F)(F)C(F)(F)C(F)(F)C(F)(F)F`, with “inactive”.
Then `O=C(F)C1(F)C(F)(F)C(F)(F)C(F)(F)C(F)(F)C1(F)F`, with “inactive”; and `O=C(O)CCC(F)(F)C(F)(F)C(F)(F)F`, with “inactive”.
